{"source": "PubChem BioAssay AID1347418", "about": "(Sanford-Burnham Center for Chemical Genomics, 2020)", "note": "The whole screen tested about 1,300 compounds, of which about 750 (58%) were called active. The list shows a part of the results. A number with no mark means an inactive call."}
{"target": "Sulfhydryl oxidase 1 (Homo sapiens) (UniProt O00391)", "sequence (O00391 whole entry, looked up)": "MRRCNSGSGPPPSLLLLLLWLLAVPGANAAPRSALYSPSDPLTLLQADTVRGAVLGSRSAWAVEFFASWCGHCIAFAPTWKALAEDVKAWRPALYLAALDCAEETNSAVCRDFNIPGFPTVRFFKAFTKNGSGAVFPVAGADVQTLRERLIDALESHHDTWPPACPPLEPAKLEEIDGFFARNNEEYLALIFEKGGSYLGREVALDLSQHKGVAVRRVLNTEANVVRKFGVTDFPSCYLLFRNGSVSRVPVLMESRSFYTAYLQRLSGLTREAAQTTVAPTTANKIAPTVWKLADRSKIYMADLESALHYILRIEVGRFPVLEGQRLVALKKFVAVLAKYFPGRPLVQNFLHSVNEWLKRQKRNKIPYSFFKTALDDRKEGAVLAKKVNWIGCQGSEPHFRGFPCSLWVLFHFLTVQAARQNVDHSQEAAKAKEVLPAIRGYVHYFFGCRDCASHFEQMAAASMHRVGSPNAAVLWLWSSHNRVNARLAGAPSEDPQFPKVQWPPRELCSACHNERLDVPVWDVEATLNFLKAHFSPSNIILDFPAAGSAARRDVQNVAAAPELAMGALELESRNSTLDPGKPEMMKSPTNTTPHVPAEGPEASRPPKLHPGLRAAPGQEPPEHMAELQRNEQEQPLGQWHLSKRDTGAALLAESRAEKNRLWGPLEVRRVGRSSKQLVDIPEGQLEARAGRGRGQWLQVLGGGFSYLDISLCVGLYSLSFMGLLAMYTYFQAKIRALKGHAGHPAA", "assay": "QSOX1 enzyme inhibitors, primary screen, biochemical, ROS-Glo H2O2 luminescence, HTS (AID 1347418)", "conditions": "recombinant QSOX1, ROS-Glo H2O2 luminescence; at 12.5 µM; hits give high values; active = any value above zero"}
{"compound": "Nc1ccc(N2C(=O)c3ccccc3C2=O)c(Cl)c1", "inhibition": "10.7% (active)"}
{"compound": "Cc1ccc(N(CC2=NCCN2)c2cccc(O)c2)cc1", "inhibition": "34.7% (active)"}
{"compound": "Cn1ccnc1", "inhibition": "-4.4%"}
{"compound": "O=C(O)c1cc2cc(Cc3cccnc3)ccc2o1", "inhibition": "-7.8%"}
{"compound": "CC(=O)N[C@@H](Cc1c[nH]c2ccccc12)C(=O)OCc1cc(C(F)(F)F)cc(C(F)(F)F)c1", "inhibition": "2% (active)"}
{"compound": "O=C(O)[C@@H]1C[C@H](C(=O)O)N1", "inhibition": "-6.9%"}
{"compound": "COC(=O)C1=C(C)NC(C)=C([N+](=O)[O-])C1c1ccccc1C(F)(F)F", "note": "(stereo not given)", "inhibition": "-3.4%"}
{"compound": "CCc1c(C(=O)NCCc2ccc(N3CCCCC3)cc2)[nH]c2ccc(Cl)cc12", "inhibition": "1.2% (active)"}
{"compound": "O=C(OCCN1CCOCC1)C1(c2ccccc2)CCCCC1", "inhibition": "2.5% (active)"}
{"compound": "C=CCn1c(=O)c2c(nc(-c3ccc(S(=O)(=O)O)cc3)n2C)n(C)c1=O", "inhibition": "-0.9%"}
{"compound": "O=C(O)[C@@H]1C[C@@H](C(=O)O)N1", "inhibition": "-2.9%"}
{"compound": "Cn1cc(C(=O)OCC2CCN(CCNS(C)(=O)=O)CC2)c2ccccc21", "inhibition": "-2.2%"}
{"compound": "N=c1ccn2c(n1)OC1C(O)[C@@H](CO)O[C@H]12", "note": "(stereo not given in full)", "inhibition": "7.2% (active)"}
{"compound": "CCc1ccc2c(-c3cccc(Cl)c3)nc(=O)n(CC)c2n1", "inhibition": "-0.7%"}
{"compound": "CCCCOC(=O)NS(=O)(=O)c1sc(CC(C)C)cc1-c1ccc(Cn2c(CC)nc3c(C)cc(C)nc32)cc1", "inhibition": "2.7% (active)"}
{"compound": "O=C(O)C1CN(CCCP(=O)(O)O)CCN1", "note": "(stereo not given)", "inhibition": "2.1% (active)"}
{"compound": "C=C[C@@]1(C)CC(=O)[C@]2(O)[C@@]3(C)[C@H](O)CCC(C)(C)[C@@H]3[C@H](O)[C@H](OC(C)=O)[C@@]2(C)O1", "inhibition": "19.3% (active)"}
{"compound": "NCCCC(=O)O", "inhibition": "-4%"}
{"compound": "CN[C@H](CC(=O)O)C(=O)O", "inhibition": "2.3% (active)"}
{"compound": "c1cc(CN2CCCCC2)cc(OCCCNc2nc3ccccc3s2)c1", "inhibition": "3.8% (active)"}
{"compound": "CCN(CC)CC#CCOC(=O)C(O)(c1ccccc1)C1CCCCC1", "note": "(stereo not given)", "inhibition": "-2.5%"}
{"compound": "NCCCCC(=O)O", "inhibition": "-2.5%"}
{"compound": "CC[C@H](C)C(=O)O[C@H]1CCC=C2C=C[C@H](C)[C@H](CC[C@@H]3C[C@@H](O)CC(=O)O3)[C@H]21", "inhibition": "-6.8%"}
{"compound": "CCN(CC)C(=O)c1ccc(O)c(OC)c1", "inhibition": "6.8% (active)"}
{"compound": "C#CCn1c(=O)c2c(ncn2C)n(C)c1=O", "inhibition": "-0.9%"}
{"compound": "CCCCCCC/C=C\\CCCCCCCCC(=O)O", "inhibition": "-3.4%"}
{"compound": "CN1C(C(=O)Nc2ccccn2)=C(O)c2ccccc2S1(=O)=O", "inhibition": "-4.7%"}
{"compound": "NC(=O)CC[C@H](N)C(=O)O", "inhibition": "2.8% (active)"}
{"compound": "N#Cc1cc([N+](=O)[O-])c2sc(C(N)=O)[n+]([O-])c2c1", "inhibition": "2.3% (active)"}
{"compound": "Cc1cc(C(C)(C)C)c(O)c(C)c1CC1=NCCN1", "inhibition": "-1.4%"}
{"compound": "COc1ccc(C(=O)NCc2cccnc2)cc1C(=O)NCc1cccnc1", "inhibition": "-2.9%"}
{"compound": "COc1cc(/C=C(\\C#N)C(=O)Nc2nnc(C(F)(F)F)s2)ccc1OCc1ccc(C(F)(F)F)cc1C(F)(F)F", "inhibition": "0.8% (active)"}
{"compound": "O=C(c1ccc2c(c1)OCCO2)N1CCCCC1", "inhibition": "4.8% (active)"}
{"compound": "S=C(S)N1CCCC1", "inhibition": "19.5% (active)"}
{"compound": "CC(C)CC(NP(=O)(O)O[C@@H]1O[C@@H](C)[C@H](O)[C@@H](O)[C@H]1O)C(=O)NC(Cc1c[nH]c2ccccc12)C(=O)O", "note": "(stereo not given in full)", "inhibition": "4.6% (active)"}
{"compound": "COc1cc2c(cc1O)CC[C@@H]1[C@@H]2CC[C@]2(C)[C@@H](O)CC[C@@H]12", "inhibition": "36% (active)"}
{"compound": "O=C(c1ccc(F)cc1)C1CCN(CCn2c(=O)[nH]c3ccccc3c2=O)CC1", "inhibition": "1.5% (active)"}
{"compound": "CC(=O)CCCCn1c(=O)c2c(ncn2C)n(C)c1=O", "inhibition": "5.8% (active)"}
{"compound": "CC(C)C[C@H](NC(=O)[C@H](O)[C@H](N)Cc1ccccc1)C(=O)O", "inhibition": "9.6% (active)"}
{"compound": "N#C/C(=C\\c1ccc(O)c(O)c1)C(=O)Nc1ccccc1", "inhibition": "26.5% (active)"}
{"compound": "Fc1ccc([C@@H]2CCNC[C@H]2COc2ccc3c(c2)OCO3)cc1", "inhibition": "-0.5%"}
{"compound": "C[C@@H](O)[C@H]1C(=O)N2C(C(=O)O)=C(SCCN=CN)C[C@H]12", "inhibition": "-5.2%"}
{"compound": "CCCN(CCc1ccccc1)C1CCc2c(O)cccc2C1", "note": "(stereo not given)", "inhibition": "-0.3%"}
{"compound": "COc1ccc2c(c1)c(CC(=O)O)c(C)n2Cc1ccc(Cl)cc1", "inhibition": "-5.1%"}
{"compound": "CC(Cc1ccc(O)c(O)c1)C(C)Cc1ccc(O)c(O)c1", "note": "(stereo not given)", "inhibition": "45.8% (active)"}
{"compound": "COc1cc2nc(N3CCN(C(=O)c4ccco4)CC3)nc(N)c2cc1OC", "inhibition": "-0.3%"}
{"compound": "N=c1nc(N2CCCCC2)cc(N)n1O", "inhibition": "1% (active)"}
{"compound": "Brc1c(Br)c(Br)c2[nH]cnc2c1Br", "inhibition": "3.9% (active)"}
{"compound": "O=c1c(O)c(-c2ccc(O)c(O)c2)oc2cc(O)cc(O)c12", "inhibition": "33.1% (active)"}
{"compound": "CCN(CC)CCNC(=O)c1ccc(NS(C)(=O)=O)cc1", "inhibition": "-0.3%"}
{"compound": "NC(N)=N/N=C/c1c(Cl)cccc1Cl", "inhibition": "-2.6%"}
{"compound": "CC1=C(CC(=O)O)c2cc(F)ccc2/C1=C\\c1ccc(S(C)=O)cc1", "note": "(stereo not given)", "inhibition": "-0.4%"}
{"compound": "CCCCCCCCCCCCCCC[C@H](O)[C@H](N)CO", "inhibition": "7.8% (active)"}
{"compound": "C[C@H](Cc1ccccc1)Nc1ncnc2c1ncn2[C@@H]1O[C@H](CO)[C@H](O)C1O", "note": "(stereo not given in full)", "inhibition": "1.4% (active)"}
{"compound": "N[C@@H](Cc1c[nH]c2ccc(O)cc12)C(=O)O", "inhibition": "8.4% (active)"}
{"compound": "CC(C)(C=O)Cc1cc(C(C)(C)C)c(O)c(C(C)(C)C)c1", "inhibition": "-0.1%"}
{"compound": "C[C@]12CCC(=O)C=C1CC[C@@H]1[C@@H]2CC[C@@]2(C)[C@H]1CC[C@]2(O)C(=O)CO", "inhibition": "1.9% (active)"}
{"compound": "CCCCC/C=C\\CC(O)/C=C/c1cccc(CC(O)CCCCO)n1", "note": "(stereo not given)", "inhibition": "-0.7%"}
{"compound": "CCC(C)N(C)C(=O)c1cc2ccccc2c(-c2ccccc2Cl)n1", "note": "(stereo not given)", "inhibition": "-1.2%"}
{"compound": "Cc1[nH]c(=O)c(C#N)cc1-c1ccc2nccn2c1", "inhibition": "7.1% (active)"}
